From PubChem
USP30 block – inhibitors of human USP30 deubiquitinase; Q70CQ3; inhibition, % at 25 µM; purified USP30, Ub-rhodamine cleavage fluorescence; 47,000 compounds, 5.3% hits
USP8 inh – inhibitors of human USP8 deubiquitinase. P40818. purified USP8, Ub-rhodamine cleavage fluorescence, 30 min. inhibition, % at 20 µM. 47,000 compounds, 4.2% hits. AID 1645853
USP28 inh – blocks human USP28 ubiquitin-rhodamine cleavage; Q96RU2; purified USP28, Ub-rhodamine cleavage fluorescence, 30 min; inhibition, % at 25 µM; 47,000 compounds, 3% hits; AID 1645857
Target sequence (Q96RU2 whole entry, looked up): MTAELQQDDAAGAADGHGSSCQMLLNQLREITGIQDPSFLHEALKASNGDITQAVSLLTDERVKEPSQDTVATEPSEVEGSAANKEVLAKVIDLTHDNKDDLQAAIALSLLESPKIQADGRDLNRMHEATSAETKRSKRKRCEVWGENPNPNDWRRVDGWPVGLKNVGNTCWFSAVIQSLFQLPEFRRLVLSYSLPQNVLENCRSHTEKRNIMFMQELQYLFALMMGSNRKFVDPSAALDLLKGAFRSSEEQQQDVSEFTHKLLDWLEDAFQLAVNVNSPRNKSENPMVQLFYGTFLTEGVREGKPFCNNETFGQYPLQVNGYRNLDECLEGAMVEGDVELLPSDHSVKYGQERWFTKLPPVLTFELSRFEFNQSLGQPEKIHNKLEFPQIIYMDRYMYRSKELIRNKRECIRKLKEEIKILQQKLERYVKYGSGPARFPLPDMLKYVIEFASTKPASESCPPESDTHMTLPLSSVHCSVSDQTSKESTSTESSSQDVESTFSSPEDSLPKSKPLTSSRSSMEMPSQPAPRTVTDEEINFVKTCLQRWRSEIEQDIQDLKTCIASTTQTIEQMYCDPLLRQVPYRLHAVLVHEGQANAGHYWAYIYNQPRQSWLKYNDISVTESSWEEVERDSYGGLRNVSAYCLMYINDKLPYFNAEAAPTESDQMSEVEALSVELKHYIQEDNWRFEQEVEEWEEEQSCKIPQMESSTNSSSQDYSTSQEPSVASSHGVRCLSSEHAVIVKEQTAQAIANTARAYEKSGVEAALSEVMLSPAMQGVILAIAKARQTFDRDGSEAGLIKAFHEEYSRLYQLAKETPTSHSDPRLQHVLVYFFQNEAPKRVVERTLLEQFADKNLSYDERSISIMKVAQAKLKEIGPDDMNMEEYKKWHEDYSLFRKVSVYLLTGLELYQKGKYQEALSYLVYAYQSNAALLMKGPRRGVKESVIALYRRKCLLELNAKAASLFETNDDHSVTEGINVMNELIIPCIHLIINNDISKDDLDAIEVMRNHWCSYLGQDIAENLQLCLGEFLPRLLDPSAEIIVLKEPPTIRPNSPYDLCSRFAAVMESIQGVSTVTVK
USP17 block – inhibitors of human USP17 deubiquitinase; purified USP17, Ub-rhodamine cleavage fluorescence, 3 h; inhibition, % at 50 µM; AID 1645855; 47,000 compounds, 6.5% hits
* marks the source's active call; other numbers are inactive results. Compounds with a hit are over-represented: about 14% of the library has one in this group of screens. Rule as the data show it: active = inhibition above about 30%; inactive = the rest.

`CCc1ccc(NC(=O)c2nnn(-c3cccc(C)c3)c2C)cc1` gave USP30 block -14.8, USP8 inh -1.6, USP28 inh 40.6* and USP17 block 0.8.
Cc1nc2ccccc2c(=O)n1Cc1ccc(-c2ccccc2)cc1 was read as USP30 block -1.9, USP8 inh 2.7, USP28 inh -10.7 and USP17 block 51.4*.
For CC(C)(C)c1cc2nc3c(c(=O)n2[nH]1)CN(Cc1ccc(Br)s1)CC3 the results were USP30 block 21.2, USP8 inh 40.1*, USP28 inh 4.5 and USP17 block 6.5.
For C[C@H](NC(=O)C(c1ccccc1)c1ccccc1)c1nnc2ccccn12 the results were USP30 block 18.7, USP8 inh 7.0, USP28 inh 11.0 and USP17 block 9.0.
`Cn1c(=O)c2ccc(C3CCN(C(=O)Cc4c[nH]c5ccccc45)C3)nc2n(C)c1=O` (stereo not given) gave USP30 block 15.1, USP8 inh 5.1, USP28 inh 7.3 and USP17 block 2.1.
For CCn1ccc2c(cc(C(=O)Nc3cccc(C)c3C)n2C)c1=O the results were USP30 block -6.4, USP8 inh -8.4, USP28 inh 31.2* and USP17 block -16.3.
For CCC(=O)N1CCC(n2c(-c3ccccc3OC)nc3c(OC)cccc32)CC1 the results were USP30 block 1.2, USP8 inh -0.6, USP28 inh -5.6 and USP17 block -2.1.
`O=c1ccc(-c2noc(CCc3c[nH]c4ccccc34)n2)c[nH]1` gave USP30 block -93.1, USP8 inh -7.0, USP28 inh 42.4* and USP17 block -28.0.
For Cc1ccc(NC(=O)N2CCc3[nH]cnc3C2c2ccncc2)cc1Cl (stereo not given) the results were USP30 block -11.5, USP8 inh 3.0, USP28 inh 8.6 and USP17 block -1.9.
`CC(C)(C)c1cc2nc3c(c(=O)n2[nH]1)CN(Cc1ccccn1)CC3` gave USP30 block -1.5, USP8 inh -278.0, USP28 inh 1.3 and USP17 block -24.2.
For COc1ccc(C(=O)NCc2cc(-c3ccc(F)cc3)on2)c(OC)c1 the results were USP30 block 5.0, USP8 inh 8.7, USP28 inh -0.3 and USP17 block 7.5.
Cn1c(N)c(C(=O)CSc2nnc(Cn3cnc4ccccc43)n2-c2ccccc2Cl)c(=O)n(C)c1=O was read as USP30 block 39.1*, USP8 inh -2.5, USP28 inh 5.7 and USP17 block 9.4.
Screening COc1ccc(N2CCN(CCCNC(=O)c3ccc4c(=O)n(CCc5ccccc5)c(=O)[nH]c4c3)CC2)cc1 returned USP30 block 20.4, USP8 inh 16.1, USP28 inh 9.0 and USP17 block 24.5.
Screening CC1CCN(CCNC(=O)c2cc3cn(C4CC4)cc3s2)CC1 returned USP30 block -178.8, USP8 inh 54.4*, USP28 inh -62.8 and USP17 block -19.5.
O=C(NCc1ccccc1F)Nc1ccccc1[N+](=O)[O-] was read as USP30 block 56.5*, USP8 inh -39.7, USP28 inh 25.2 and USP17 block 73.5*.
For COc1ccc(S(=O)(=O)N2CC(=O)Nc3ccccc32)cc1 the results were USP30 block -3.9, USP8 inh 3.9, USP28 inh -4.2 and USP17 block -2.6.
`CN1C(=O)CO[C@H](c2ccc(NC(=O)c3cccc(C#N)c3)cc2)[C@H]1CO` gave USP30 block 10.1, USP8 inh 4.3, USP28 inh -5.8 and USP17 block 19.2.
Screening O=C(NCCC1=CCCCC1)c1cc(-c2ccccc2)c(N2CCOCC2)s1 returned USP30 block -4.3, USP8 inh -0.7, USP28 inh -7.3 and USP17 block -6.3.
For O=C(NCc1ccc2c(c1)OCO2)c1cc2c(s1)-c1ccccc1OC2 the results were USP30 block 57.4*, USP8 inh 56.3*, USP28 inh 27.3 and USP17 block 17.2.
For COc1ccc2cc(C(C)C(=O)NCc3ccc(CS(N)(=O)=O)cc3)ccc2c1 (stereo not given) the results were USP30 block 28.4, USP8 inh 16.4, USP28 inh 15.7 and USP17 block 0.9.
For COc1cc(NC(=O)c2ccco2)c(C(=O)OCC(=O)c2c[nH]c3ccccc23)cc1OC the results were USP30 block -214.0, USP8 inh 43.6*, USP28 inh -21.8 and USP17 block -19.0.
`CCn1cc(Cn2cc(N)cn2)cn1` gave USP30 block -13.2, USP8 inh 73.1*, USP28 inh -7.5 and USP17 block 12.8.
`CCOC(=O)c1sc(NC(=O)c2cc(-c3ccc(OC)cc3)nc3ccccc23)nc1C` gave USP30 block -65.6, USP8 inh -3.8, USP28 inh -22.3 and USP17 block -1.6.
Screening O=C(CSc1nnc2ccccn12)Nc1ccc2[nH]c(=O)[nH]c2c1 returned USP30 block -123.3, USP8 inh 0.6, USP28 inh -11.0 and USP17 block 5.7.
